ChEMBL document CHEMBL1157539, “Thousands of chemical starting points for antimalarial lead identification” (Nature, 2010)

What was measured:
Format in all cases: functional
Plasmodium falciparum [1] = assay: GSK_TCMDC: Inhibition of Plasmodium falciparum 3D7 in whole red blood cells, using parasite LDH activity as an index of growth. Test compounds present at 2uM
Plasmodium falciparum [2] = assay: GSK_TCMDC: Inhibition of Plasmodium falciparum Dd2 in whole red blood cells, using parasite LDH activity as an index of growth. Test compounds present at 2uM
HepG2 = assay: GSK_TCMDC: Percent inhibition of human HepG2 cell line. Test compounds present at 10uM.

SMILES | Inhibition (Plasmodium falciparum [1]) | Inhibition (Plasmodium falciparum [2]) | Inhibition (HepG2)
O=C(c1ccc(-c2cnc3[nH]cc(-c4ccc(C(=O)N5CCOCC5)cc4)c3c2)cc1)N1CCOCC1 | 91% | 0% | 19%
Cc1ccc(Nc2nccc(NCC(O)c3cccc(F)c3)n2)cc1 (stereo unspecified) | 95% | 26% | 24%
COc1ccc2ncc(F)c(NC(=O)C3CCC(NCc4cc5c(F)cccc5[nH]4)CC3)c2n1.Cl (stereo unspecified) | 91% | 29% | 39%
CN1CCC(c2ccc(NC(=O)c3ccc(-c4cccc(C(F)(F)F)c4)o3)cc2)CC1 | 86% | 23% | 23%
O=C(COc1ccc(C(=O)c2ccccc2)cc1)Nc1nccs1 | 94% | 18% | 0%
O=C(Nc1ccc([N+](=O)[O-])cc1O)Nc1ccccc1Oc1ccccc1 | 92% | 1% | 45%
CCN(CC)CCN(Cc1ccc(-c2ccc(C(F)(F)F)cc2)nc1)C(=O)Cn1cc(Cc2cnn(C)c2)c(=O)n2nc(-c3ccccc3)cc12.O=C(O)C(O)C(O)C(=O)O | 97% | 95% | 35%
CC(=O)Nc1ccc(C(=O)Nc2cccc(-c3ccc(-c4nc5ccccc5[nH]4)cc3)c2)cn1 | 100% | 93% | 12%
COc1cc(/C=C/C(=O)NCC(CCNc2cc(=O)c3ccccc3[nH]2)NCc2cc(Br)cc(Br)c2)cc(OC)c1 (stereo unspecified) | 90% | 28% | 0%
CN1CCC(N(Cc2ccc(-c3ccc(Cl)cc3)cc2)C(=O)Cn2c(CCc3cccc(F)c3F)cc(=O)c3ccccc32)CC1.O=C(O)C(O)C(O)C(=O)O | 97% | 88% | 93%
O=C(NCCCCN1CCC(c2c[nH]c3ccccc23)CC1)c1ccc(-c2ccc(C(F)(F)F)cc2)cc1 | 98% | 22% | 34%
CCN1CCN(c2cc(C)c3cc(NC(=O)c4cccc([N+](=O)[O-])c4)ccc3n2)CC1 | 99% | 73% | 74%
COc1ccccc1CNC(=O)c1cc(Br)cc(N2CCN(c3ccncc3)CC2)c1.O=C(O)C(F)(F)F | 95% | 76% | 43%
CCCCCc1cc(O)c2c(c1)OC(C)(C)C=C2C1=CCN(Cc2ccsc2)CC1 | 98% | 48% | 20%
CN(C)CCC1CCN(CCS(=O)(=O)c2cccc(Nc3ccc(-c4cccc(F)c4)cn3)c2)CC1 | 100% | 59% | 94%
COc1ccc(OC)c2c1CCN(CCN1CCC(C(=O)Nc3ccc(C(=O)Nc4ccc(Cl)cc4)cc3)CC1)C2 | 100% | 100% | 25%
COc1ccc2nccc([C@@H](O)CN3CCC(NC(=O)/C=C/c4ccc5ccccc5n4)CC3)c2c1 | 91% | 9% | 12%
Nc1cccc(CNCc2ccc(-c3cccc(-c4nc5cc(F)ccc5[nH]4)c3)cc2)c1.O=C(O)C(F)(F)F | 100% | 94% | 36%
Cc1ccc(O)c(-c2cc(C(=O)Nc3ccc(S(=O)(=O)N4CCCCC4)cc3)[nH]n2)c1 | 94% | 98% | 31%
Cc1ccc2c(c1)NCC21CCN(C[C@@H](O)C2CCN(c3ccnc(Cl)c3)CC2)CC1C (stereo partly specified) | 87% | 69% | 46%
O=C(CSc1nc2ccc([N+](=O)[O-])cc2s1)Nc1ccccc1-c1ccccc1 | 80% | 49% | 0%
O=C(NCC(c1ccc(C(F)(F)F)cc1)N1CCCC1)c1cc(-c2ccncc2)c(-c2cccc(O)c2)o1.O=C(O)C(F)(F)F (stereo unspecified) | 95% | 53% | 9%
CC1(C)CC2CC(C)(CN2C(=O)c2cc(C(C)(C)C)nn2Cc2ccccc2)C1 (stereo unspecified) | 86% | 77% | 0%
Cc1cccc2nc(-c3ccc(-c4ccc(CNC(C)C)cc4)cc3)[nH]c12.O=C(O)C(F)(F)F | 99% | 62% | 12%
Cc1cc(C)c2ncc(C(=O)O)c(O)c2c1 | 93% | 60% | 0%
CCCCCN1CCCN(Cc2cccc(NC(=O)c3ccc(-c4ccccc4)cc3)c2)CC1.O=C(O)C(F)(F)F | 95% | 15% | 23%
CC(C)CNCc1cccc(-c2ccccc2CN(C(=O)NCCc2ccccc2)C2CCN(Cc3ccccc3)CC2)c1.O=C(O)C(F)(F)F | 89% | 82% | 42%
